# Source: PubChem BioAssay (NCATS)
# Records with an inconclusive call do not appear. A call without a number means that no potency is given here. Activity calls are given as the source filed them. Unless noted, the call rests on the fitted dose curve; in most records, active means well fitted curve in the direction sought with a large enough effect; inconclusive means small, poorly fitted or top-dose-only effect, or another doubt; inactive means no such curve, though single readings can be large; an effect the other way counts as inactive or inconclusive.
# Tests used:
# [1] = Nrf2 qHTS screen for inhibitors: Validation (AID 493153; active means well fitted inhibition curve with a large enough effect in the main read-out, with a control signal flat, not every such curve was filed as active); details: Potency: luciferase luminescence; viability change: measured here: cytotoxicity max response
# Method in brief: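 Dose-response validation uses reporter A549 cells with firefly luciferase under an antioxidant response element. Compounds stay on cells 18-24 h at 37°C, and luminescence indicates Nrf2-driven transcription.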
# [2] = qHTS for Inhibitors of Cell Surface uPA Generation: Validation Assay (AID 493164);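 further: RAW 264.7 macrophage cells exposed to compound for 18 h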
# Method in brief: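 RAW 264.7, 4000 cells/well, o/n plating; cpd 7-pt 1:5 dilution 2.45 nM–38.3 uM final; 18 h, 37 C/5% CO2; ATP-Lite, 5 s luminescence exposure.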
# [3] = molecular target: Galactokinase (Homo sapiens) (UniProt P51570); experiment: qHTS Validation Assay for Inhibitors of Human Galactokinase (GALK) (AID 493189)
# Sequence of Galactokinase (Homo sapiens) (P51570 whole entry, looked up): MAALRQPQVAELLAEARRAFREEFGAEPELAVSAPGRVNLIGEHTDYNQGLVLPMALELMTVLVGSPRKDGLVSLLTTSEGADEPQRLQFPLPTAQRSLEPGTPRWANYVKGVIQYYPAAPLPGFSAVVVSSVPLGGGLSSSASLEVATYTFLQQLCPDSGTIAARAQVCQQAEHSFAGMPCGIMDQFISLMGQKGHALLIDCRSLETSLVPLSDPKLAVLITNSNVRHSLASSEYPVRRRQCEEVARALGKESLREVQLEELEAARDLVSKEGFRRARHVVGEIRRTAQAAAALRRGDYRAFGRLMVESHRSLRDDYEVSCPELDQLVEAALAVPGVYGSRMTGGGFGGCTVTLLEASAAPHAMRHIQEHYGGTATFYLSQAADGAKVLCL
# Method in brief: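 GALK (5 nM) with 35 uM ATP and 100 uM galactose in HEPES pH 8.0 with MgCl2, NaCl, DTT and BSA. Reaction ran 1 h at room temperature. Residual ATP read by Kinase-Glo Plus luminescence.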
# [4] = Validation screen for small molecules that induce DNA re-replication in SW480 colon adenocarcinoma cells (AID 504364)
# Method in brief: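 Cells are treated 48 hr with test compound, stained 40 min with Hoechst at 37 C, and scanned for nuclear fluorescence; compounds inducing re-replication increase nuclei with elevated intensity.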
# [5] = molecular target: Peptidyl-prolyl cis-trans isomerase NIMA-interacting 1 (Homo sapiens) (UniProt Q13526); experiment: qHTS Validation Assay to Find Inhibitors of Pin1 (AID 504536; active means well fitted inhibition curve with a large enough effect in the polarisation, with a control signal flat, not every such curve was filed as active; the % refers to the polarisation)
# Sequence of Peptidyl-prolyl cis-trans isomerase NIMA-interacting 1 (Homo sapiens) (Q13526 whole entry, looked up): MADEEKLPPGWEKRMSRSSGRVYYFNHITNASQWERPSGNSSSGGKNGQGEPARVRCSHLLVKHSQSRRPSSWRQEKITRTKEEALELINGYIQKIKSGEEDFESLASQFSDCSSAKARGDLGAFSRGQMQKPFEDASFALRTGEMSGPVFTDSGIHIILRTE
# Method in brief: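 Fluorescence polarization competition: compounds (titration) displace HiFluor-488-labeled Pin1-1b peptide from Pin1 (0.3 uM final) in pH 7.5 HEPES buffer with DTT, 10 min at room temperature; %Activity normalized to no-enzyme wells, curves fitted.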
# [6] = molecular target: Phosphoglycerate kinase, glycosomal (Trypanosoma brucei brucei) (UniProt P07378); experiment: qHTS Validation Assay to Find Inhibitors of Phosphoglycerate Kinase (AID 504547)
# Sequence of Phosphoglycerate kinase, glycosomal (Trypanosoma brucei brucei) (P07378 whole entry, looked up): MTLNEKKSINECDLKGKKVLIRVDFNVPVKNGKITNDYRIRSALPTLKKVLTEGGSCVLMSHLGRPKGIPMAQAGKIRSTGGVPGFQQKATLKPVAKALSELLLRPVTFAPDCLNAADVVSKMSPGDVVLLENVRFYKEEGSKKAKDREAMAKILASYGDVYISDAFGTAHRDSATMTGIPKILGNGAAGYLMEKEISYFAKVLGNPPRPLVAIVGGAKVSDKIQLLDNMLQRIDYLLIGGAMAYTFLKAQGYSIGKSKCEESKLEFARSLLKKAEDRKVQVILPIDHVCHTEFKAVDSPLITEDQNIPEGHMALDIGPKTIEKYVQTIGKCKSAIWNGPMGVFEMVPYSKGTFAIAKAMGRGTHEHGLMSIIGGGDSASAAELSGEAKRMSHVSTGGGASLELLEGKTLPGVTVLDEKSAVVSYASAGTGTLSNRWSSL
# Method in brief: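 PGK activity was coupled to GAPDH (100nM final), which generates the unstable substrate 1,3-bisphosphoglycerate in-well. Reactions ran 60 minutes at room temperature in 100mM TEA pH 7.6, 5mM MgCl2, 0.01% Tween-20, then Kinase-Glo Plus luminescence was read.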
# [7] = molecular target: phosphoglycerate mutase (Leishmania major) (UniProt Q4Q090); experiment: qHTS Validation Assay to Find Inhibitors of Phosphoglycerate Mutase (AID 504548); details: Potency: inhibition qHTS;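 further: end-point luminescence from Kinase-GloPlus after the PGAM reaction; series mostly up to about 58 µM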
# Sequence of phosphoglycerate mutase (Leishmania major) (Q4Q090 1-553): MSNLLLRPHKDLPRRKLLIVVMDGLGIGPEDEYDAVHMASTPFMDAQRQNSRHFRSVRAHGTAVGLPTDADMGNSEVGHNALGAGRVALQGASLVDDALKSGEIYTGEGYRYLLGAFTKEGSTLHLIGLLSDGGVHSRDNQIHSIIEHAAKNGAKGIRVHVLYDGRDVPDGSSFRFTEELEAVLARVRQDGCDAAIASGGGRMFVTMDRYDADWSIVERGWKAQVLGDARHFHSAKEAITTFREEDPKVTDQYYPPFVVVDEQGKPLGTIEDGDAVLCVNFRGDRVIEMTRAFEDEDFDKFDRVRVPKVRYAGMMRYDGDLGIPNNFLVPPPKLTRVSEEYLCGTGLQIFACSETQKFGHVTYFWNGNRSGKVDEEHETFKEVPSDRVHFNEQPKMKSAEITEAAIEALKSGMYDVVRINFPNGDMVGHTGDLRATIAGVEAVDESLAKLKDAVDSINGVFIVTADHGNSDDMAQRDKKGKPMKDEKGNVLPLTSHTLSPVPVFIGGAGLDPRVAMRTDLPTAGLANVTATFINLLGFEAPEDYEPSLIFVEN
# Method in brief: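 Inhibition of L. major PGAM was assessed by Kinase-GloPlus luminescence following a 45-minute room-temperature reaction with enzyme at 1.25nM final.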
# [8] = molecular target: Ubiquitin carboxyl-terminal hydrolase 1 (Homo sapiens) (UniProt O94782); experiment: Inhibitors of USP1/UAF1: Pilot qHTS (AID 504865); further: nearly all actives have a fitted effect of over 35% in size; further: potency means the concentration at half of the fitted maximal effect
# Sequence of Ubiquitin carboxyl-terminal hydrolase 1 (Homo sapiens) (O94782 whole entry, looked up): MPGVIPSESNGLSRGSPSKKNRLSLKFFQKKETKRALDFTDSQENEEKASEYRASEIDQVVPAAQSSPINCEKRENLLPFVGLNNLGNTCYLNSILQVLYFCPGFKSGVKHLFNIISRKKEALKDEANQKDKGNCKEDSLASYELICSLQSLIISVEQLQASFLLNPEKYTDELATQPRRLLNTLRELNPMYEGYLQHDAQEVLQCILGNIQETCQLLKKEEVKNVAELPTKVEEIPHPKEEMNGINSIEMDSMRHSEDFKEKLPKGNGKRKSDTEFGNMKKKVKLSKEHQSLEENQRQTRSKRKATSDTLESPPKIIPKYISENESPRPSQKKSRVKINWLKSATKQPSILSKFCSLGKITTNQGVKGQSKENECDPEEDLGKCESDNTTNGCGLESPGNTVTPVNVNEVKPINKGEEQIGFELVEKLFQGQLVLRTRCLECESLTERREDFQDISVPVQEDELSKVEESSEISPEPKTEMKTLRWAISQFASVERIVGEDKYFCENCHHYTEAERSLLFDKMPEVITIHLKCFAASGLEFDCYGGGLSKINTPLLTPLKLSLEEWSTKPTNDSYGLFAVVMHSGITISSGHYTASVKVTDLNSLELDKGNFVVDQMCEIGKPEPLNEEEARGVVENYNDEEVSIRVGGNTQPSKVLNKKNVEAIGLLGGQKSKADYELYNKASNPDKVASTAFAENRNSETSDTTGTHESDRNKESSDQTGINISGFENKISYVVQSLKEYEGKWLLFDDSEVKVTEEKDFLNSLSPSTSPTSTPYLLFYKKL
# Method in brief: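 USP1/UAF1 complex at 1 nM preincubated 15 min at room temperature with compound, then Ub-Rho substrate added at 150 nM final. Fluorescence (480/540 nm) read kinetically in 50 mM HEPES pH 7.8, 0.5 mM EDTA, 1 mM TCEP, 0.1 mg/ml BSA, 0.01% Tween-20.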
# [9] = qHTS for Inhibitors of ATXN expression: Validation of Cytotoxic Assay (AID 588349);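 further: cells exposed to compound for 72 hr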
# Method in brief: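 HEK293, compound dose series, 72 hr / 37 degrees C; viability via CellTiter Glo (intracellular ATP).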
# [10] = molecular target: DNA dC->dU-editing enzyme APOBEC-3G (Homo sapiens) (UniProt Q9HC16); experiment: qHTS for inhibitors of Vif-A3G interactions: Validation (AID 588379)
# Sequence of DNA dC->dU-editing enzyme APOBEC-3G (Homo sapiens) (Q9HC16 whole entry, looked up): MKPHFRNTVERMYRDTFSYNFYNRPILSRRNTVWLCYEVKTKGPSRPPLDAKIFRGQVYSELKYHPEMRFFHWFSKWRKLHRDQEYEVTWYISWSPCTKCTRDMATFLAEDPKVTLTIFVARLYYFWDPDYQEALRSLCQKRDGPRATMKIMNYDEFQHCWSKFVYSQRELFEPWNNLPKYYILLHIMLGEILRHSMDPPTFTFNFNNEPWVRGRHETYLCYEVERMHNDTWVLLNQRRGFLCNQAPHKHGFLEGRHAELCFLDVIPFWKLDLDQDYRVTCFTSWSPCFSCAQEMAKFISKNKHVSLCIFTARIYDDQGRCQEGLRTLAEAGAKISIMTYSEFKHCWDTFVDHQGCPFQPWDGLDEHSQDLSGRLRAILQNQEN
# Method in brief: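 HeLa cells stably expressing Vif and A3G-eYFP, 700 cells/well, incubated overnight at 37 deg C, then exposed to compound overnight at 37 deg C. Inhibition of Vif-mediated degradation read as increased yellow fluorescence (Ex 488/Em 500-530) by laser-scanning cytometry.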
# [11] = qHTS for Inhibitors of ATXN expression: Validation (AID 588378); further: series mostly up to about 57 µM; nearly all actives have a fitted effect of over 75% in size
# Method in brief: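 HEK293 cells carrying ATXN2-firefly luciferase reporter, treated with compound 24 h at 37 °C. Viability read first by CellTiter-Fluor (405/525 nm), then reporter expression by Bright-Glo luminescence; controls were a known ATXN2 expression inhibitor and a luciferase inhibitor.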
SMILES,Potency [1],viability change [1],outcome [2],Potency [3],Potency [4],Potency [5],Potency [6],Potency [7],Potency [8],Potency [9],Potency [10],Potency [11]
O=S(=O)(c1cccc2c(Cl)cccc12)N1CCCNCC1,inactive,2.63%,inactive,inactive,inactive,inactive,inactive,inactive,inactive,inactive,inactive,
CC1CCN(CC[C@H]2CCCN2S(=O)(=O)c2cccc(O)c2)CC1,inactive,8.25%,inactive,inactive,inactive,inactive,inactive,inactive,inactive,inactive,inactive,inactive
COc1cc2c(CCNC(C)=O)c[nH]c2cc1O,inactive,-0.977%,inactive,inactive,inactive,inactive,inactive,inactive,inactive,inactive,,inactive
NC1C=CC=C(C(=O)O)C1 (stereo not drawn),inactive,17.7%,inactive,inactive,inactive,inactive,inactive,inactive,inactive,inactive,,inactive
O=C(O)/C=C/c1ccc(O)c(O)c1,inactive,3.15%,inactive,inactive,inactive,inactive,inactive,inactive,inactive,inactive,inactive,inactive
CCCCS(=N)(=O)CC[C@H](N)C(=O)O (stereo partly drawn),inactive,0.751%,inactive,inactive,inactive,inactive,inactive,inactive,inactive,inactive,,inactive
CCCn1c(=O)c2c(ncn2C)n(CCC)c1=O,inactive,3.43%,inactive,inactive,inactive,inactive,inactive,inactive,inactive,inactive,,inactive
CCCn1c(=O)c2[nH]c(-c3ccc(S(=O)(=O)O)cc3)nc2n(CCC)c1=O,inactive,-4.01%,inactive,inactive,inactive,inactive,inactive,inactive,,inactive,,inactive
CCN(CC)CCCCCCCCOC(=O)c1cc(OC)c(OC)c(OC)c1,inactive,6.3%,inactive,inactive,inactive,inactive,inactive,inactive,inactive,,,inactive
Cn1ccnc1,inactive,2.46%,inactive,inactive,inactive,inactive,inactive,inactive,,inactive,,inactive
C[C@H](O)C(=O)C1=Nc2c(nc(N)[nH]c2=O)NC1,inactive,8.34%,inactive,inactive,inactive,inactive,,inactive,56.2 µM (active),,,inactive
N=C(N)c1ccc(N)cc1,inactive,3.63%,inactive,inactive,inactive,inactive,inactive,inactive,,inactive,,inactive
Cn1cc(C(=O)OCC2CCN(CCNS(C)(=O)=O)CC2)c2ccccc21,inactive,-0.747%,inactive,inactive,inactive,inactive,inactive,inactive,,inactive,inactive,
COC1(C2=NCCN2)COc2ccccc2O1 (stereo not drawn),inactive,-0.853%,inactive,inactive,inactive,inactive,,inactive,inactive,inactive,,inactive
NC(N)=NC(N)=Nc1ccccc1,inactive,-4.42%,inactive,inactive,inactive,inactive,inactive,inactive,,inactive,inactive,inactive
NC(=O)CC[C@H](N)C(=O)O,inactive,2.88%,inactive,inactive,inactive,inactive,,inactive,inactive,inactive,,inactive
O=c1oc(Cl)c(Cl)c2ccccc12,inactive,-4.81%,inactive,inactive,inactive,inactive,inactive,inactive,,inactive,,inactive
N=C(N)c1ccc(OCCCCCOc2ccc(C(=N)N)cc2)cc1 (tested in a mixture with another compound),inactive,-17%,inactive,inactive,inactive,inactive,,inactive,inactive,inactive,,inactive
Cn1c(=O)c2c(nc(/C=C/c3cccc(Cl)c3)n2C)n(C)c1=O,inactive,3.93%,inactive,inactive,inactive,inactive,inactive,inactive,,inactive,,inactive
O=C(O)C1CCCNC1 (stereo not drawn),inactive,1.96%,inactive,inactive,inactive,inactive,inactive,inactive,,inactive,,inactive
O=C(O)C1=CCCNC1,inactive,5.73%,inactive,inactive,inactive,inactive,,inactive,inactive,inactive,inactive,inactive
CC(/C=C/c1cccc(Oc2ccc(F)cc2)c1)N(O)C(N)=O (stereo not drawn),inactive,3.6%,inactive,inactive,inactive,inactive,inactive,inactive,,inactive,,inactive
Oc1cc2c(cc1O)C(c1ccccc1)CNCC2 (stereo not drawn),inactive,-2.55%,inactive,inactive,inactive,inactive,inactive,inactive,,inactive,,
COc1ccc2c(c1)CCC1C2CC[C@@]2(C)C1CC[C@@H]2NCCCCCCN1C(=O)C=CC1=O (stereo partly drawn),inactive,-5.2%,inactive,inactive,inactive,inactive,inactive,inactive,,inactive,,
